DT40 TDP1 no CPT – qHTS for Inhibitors of human tyrosyl-DNA phosphodiesterase 1 (TDP1): qHTS in cells in absence of CPT. DT40 Tdp1-/- hTDP1 cells, no CPT, ATP luminescence, 48 h. Potency, µM (series often up to 46.2 µM), for the others: top-dose activity change, negative = growth inhibition, hits mostly inhibitors. hit rate 15% among 420,000; also: potency is read from the fitted curve at half-maximal effect; % is scaled to controls: 0 for no effect and ±100 for the full control effect; nearly all actives have a fitted effect of over 55% in size
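Growth kinetics read by CellTiter-Glo luminescence after ≥48 hr at 37 °C. Cells: DT40 Tdp1-/- stably carrying human TDP1, 400 per well, compound exposure in the absence of CPT (DMSO vehicle).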
IL-1B inflam inh – inhibitors of inflammasome signaling (IL-1 beta secretion); THP-1 LPS/ATP IL-1B secretion, AlphaLISA, 16 h; active compounds read low; activity change, % at 57.5 µM; hit rate 4.7% among 360,000; AID 743279; in the data active = activity change below about -50%; inconclusive = mostly about -30% to -49%; also: % is scaled to controls: 0 for no effect and ±100 for the full control effect
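Secreted IL-1B measured by AlphaLISA bead assay after 16 h compound exposure of THP-1 cells; compounds (final up to 57.5 uM) added 1 h before LPS (250 ng/mL) and ATP (1.25 mM) stimulation; lower signal means less secretion.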
DT40 TDP1 CPT – growth inhibition of DT40 Tdp1-/-;hTDP1 cells with camptothecin (screen for TDP1 inhibitors). chicken DT40 Tdp1-/-;hTDP1 cells + 20 nM CPT, ATP luminescence, 48 h. hit rate 12% among 420,000. Potency, µM (highest dose often 46.2 µM), inactives show at the top dose activity change, negative = growth inhibition, actives largely listed as inhibitors; also: potency is read from the fitted curve at half-maximal effect; % is scaled to controls: 0 for no effect and ±100 for the full control effect; nearly all actives have a fitted effect of over 55% in size
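Chicken DT40 Tdp1-/- cells complemented with human TDP1, 400 cells/well, exposed to compounds plus 20 nM camptothecin for at least 48 h at 37 C; viability read as ATP content by CellTiter-Glo luminescence.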
TGFb inhibitor – TGF-b pathway inhibition. hit rate 1.2% among 410,000. HepG2 CAGA-GFP TGF-b/SMAD3 reporter, GFP fluorescence, 18 h; TGF-beta stimulated, 500 pg/mL final. Potency, µM (titrated, usually from 46.1 µM), for inactives: top-dose activity, negative = inhibition, most hits filed as inhibitors; also: potency is read from the fitted curve at half-maximal effect; % is scaled to controls: 0 for no effect and ±100 for the full control effect; nearly all actives have a fitted effect of over 65% in size
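TGF-beta reporter screen: HEPG2 CAGA-GFP, 1% FBS, 500 pg/mL TGF-beta final, 18 h; per-cell GFP summed per well; curves fitted and categorized by class.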
HepG2 tox-1 – HepG2 cytotoxicity, counter-screen for TGF-b inhibitors; HepG2 CAGA-GFP viability, ATP luminescence, 18 h; Potency, µM (titrated, usually from 46.1 µM), inactives show at the highest dose activity change, negative = cytotoxicity, usual class: cytotoxic; hit rate 0.76% among 410,000; AID 588856; also: potency is read from the fitted curve at half-maximal effect
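CellTiter-Glo luminescence gave cytotoxicity after 18 hours at 37 degrees C. The cells were HepG2 CAGA-GFP in 1% FBS DMEM, stimulated with 500 pg/mL TGF-beta after compound addition. %Activity was normalised to no-cell wells (complete cell-killing) and DMSO (no toxicity), and curves were fitted and classified.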
TDP1 inh – inhibitors of human tyrosyl-DNA phosphodiesterase TDP1; Q9NUW8; recombinant TDP1, AlphaScreen DNA substrate cleavage; Potency, µM (top dose mostly 130 µM), for inactives: top-dose activity change, negative = inhibition, actives largely listed as inhibitors; hit rate 0.28% among 350,000; also: potency is read from the fitted curve at half-maximal effect; % is scaled to controls: 0 for no effect and ±100 for the full control effect; nearly all actives have a fitted effect of over 40% in size
Target sequence (Q9NUW8 whole entry, looked up): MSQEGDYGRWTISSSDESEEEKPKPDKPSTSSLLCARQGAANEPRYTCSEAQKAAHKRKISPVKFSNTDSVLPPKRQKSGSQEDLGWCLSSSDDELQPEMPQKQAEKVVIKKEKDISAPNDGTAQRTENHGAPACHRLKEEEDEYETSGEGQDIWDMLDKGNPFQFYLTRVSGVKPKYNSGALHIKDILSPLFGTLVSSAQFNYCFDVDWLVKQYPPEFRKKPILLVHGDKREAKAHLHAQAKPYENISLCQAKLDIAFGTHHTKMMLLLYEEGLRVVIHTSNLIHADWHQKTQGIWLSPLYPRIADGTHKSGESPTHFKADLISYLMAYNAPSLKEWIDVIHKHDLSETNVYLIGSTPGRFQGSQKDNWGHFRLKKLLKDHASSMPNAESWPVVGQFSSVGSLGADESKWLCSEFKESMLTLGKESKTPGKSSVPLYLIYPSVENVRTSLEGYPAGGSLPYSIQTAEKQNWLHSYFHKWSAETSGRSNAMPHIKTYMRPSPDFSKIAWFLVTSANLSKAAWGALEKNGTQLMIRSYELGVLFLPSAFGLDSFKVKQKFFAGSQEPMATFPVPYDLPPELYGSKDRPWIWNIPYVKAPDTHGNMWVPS
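Tdp1 1 nM final; 15 min RT w/ cpd; substrate 15 nM, 5 min; beads 10 ug/ml, 10 min; AlphaScreen read. Neg ctrl: no enzyme.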
TGFb confirm – confirmation of TGF-b signaling inhibitors in HepG2 reporter cells; hit rate 63% among 1,600; Potency, µM (doses to about 46.1 µM), for inactives: top-dose activity, negative = inhibition, hits mostly inhibitors; shares compounds with TGFb inhibitor; HepG2 CAGA-GFP TGF-b reporter, GFP fluorescence, 18 h; cells stimulated with TGF-beta, 500 pg/mL; also: potency is read from the fitted curve at half-maximal effect; % is scaled to controls: 0 for no effect and ±100 for the full control effect; nearly all actives have a fitted effect of over 65% in size
HepG2 tox-2 – HepG2 cytotoxicity, TGF-b inhibitor counterscreen. shares compounds with TGFb inhibitor. HepG2 CAGA-GFP viability, ATP luminescence, 18 h; cells stimulated with TGF-beta, 500 pg/mL. Potency, µM (top dose mostly 46.1 µM), for inactives: at the top dose activity, negative = cytotoxicity, usual class: inhibitors. hit rate 27% among 1,600. AID 720535; also: potency is read from the fitted curve at half-maximal effect; % is scaled to controls: 0 for no effect and ±100 for the full control effect; nearly all actives have a fitted effect of over 70% in size
CCL64 TGFb inh – TGF-b inhibition, CCL64 orthogonal assay; shares compounds with TGFb inhibitor; CCL64 CAGA-GFP reporter, TGF-b stimulated, GFP fluorescence, 18 h; Potency, µM (doses to about 46.1 µM), for inactives: at the top dose activity, negative = inhibition, actives largely listed as inhibitors; hit rate 41% among 1,600; also: potency is read from the fitted curve at half-maximal effect; nearly all actives have a fitted effect of over 65% in size
TGFb COP inh – TGF-b inhibition validated with COP promoter; shares compounds with TGFb inhibitor; HepG2 COP-GFP TGF-b reporter, GFP fluorescence, 18 h; cells stimulated by added recombinant TGF-beta; Potency, µM (titrated, usually from 46.1 µM), inactives show at the highest dose activity, negative = inhibition, usual class: inhibitors; hit rate 3% among 1,600; AID 720537; also: potency is read from the fitted curve at half-maximal effect; nearly all actives have a fitted effect of over 70% in size
The depositor's hits bear a star; i = inactive; u = inconclusive; x = no result shown; [ ] = another dose, or the depositor's remark. In the library only some 18% were active in any assay of this set; here they are far more common. Unless noted, calls follow the shape of the dose curve; as a rule, active = well fitted curve in the direction sought with a large enough effect; inconclusive = small, poorly fitted or top-dose-only effect, or another doubt; inactive = no such curve, though single readings can be large; an effect the other way counts as inactive or inconclusive.

SMILES	DT40 TDP1 no CPT	IL-1B inflam inh	DT40 TDP1 CPT	TGFb inhibitor	HepG2 tox-1	TDP1 inh	TGFb confirm	HepG2 tox-2	CCL64 TGFb inh	TGFb COP inh
CCNc1ncc2nc(-c3ccc(F)cc3)c(=O)n(Cc3ccc(F)cc3)c2n1	5%	x	-14%	x	x	x	x	x	x	x
Cc1nc2cc(-c3cccc(F)c3)nn2c(C)c1CCC(=O)NC(C)c1ccc2c(c1)OCCO2 (centres undefined)	u	-7	16µM*	u	-18%	0%	u	-29%	29µM*	11%
CC[C@H](NC(=O)[C@H](CCC(=O)O)NC(=O)[C@H](CCC(=O)O)NC(=O)[C@H](CC(=O)O[S+](=O)([O-])c1cccc2c(NCCN)cccc12)NC(=O)[C@H](CCC(=O)O)NC(=O)[C@H](CC(=O)O)NC(C)=O)C(=O)ON[C@@H](C)C(=O)N[C@@H](CO)C(=O)N[C@@H](CCCCNC(=O)c1ccc(N=Nc2ccc(N(C)C)cc2)cc1)C(N)=O	x	x	x	x	x	-2%	x	x	x	x
COc1cccc2c1C(CO)N1C(C#N)C3CC(C(=O)O)C(C1C2)N3C (centres undefined)	0.21µM*	-116*	0.18µM*	1.3µM*	16%	x	0.65µM*	0.52µM*	7.3µM*	-4%
O=C1C(Nc2ccccc2)=C(NS(=O)(=O)c2ccccc2)C(=O)c2ccccc21	u	-9	-29%	6.3µM*	-54%	0%	u	-29%	4%	2%
COc1cc(-c2noc(C)c2/C=C/c2cccc([N+](=O)[O-])c2)cc(OC)c1OC	1.6µM*	57	1.3µM*	13µM*	-19%	x	u	-27%	u	-11%
Cc1cccc(C)c1NC(=O)CSc1nnc(Cn2nnc(-c3ccccc3)n2)n1-c1ccccc1	u	7	u	-7%	2%	-1%	x	x	x	x
CCCc1cc(=O)n2[nH]cc(-c3ccc(Cl)cc3)c2n1	5.8µM*	53	5.8µM*	5µM*	11µM*	5%	26µM*	u	12µM*	87%
O=C1C(Nc2ccccc2)=C/C(=N/S(=O)(=O)c2cccs2)c2ccccc21	4.6µM*	-99*	2.9µM*	4µM*	3.5µM*	12%	2.6µM*	2.6µM*	3.3µM*	u
CC1=NN(/C(=N\c2nnc(C)s2)Nc2ccc(C)cc2)[C@H](c2ccc(C)cc2)S1	u	-7	u	-2%	-6%	2%	x	x	x	x
CC1Cc2ccccc2N1CC(=O)NC(c1ccccc1)c1ccccc1 (centres undefined)	u	0	u	u	-21%	5%	x	x	x	x
O=C(Nc1cccc(-n2cnnn2)c1)c1cc(Cl)ccc1Cl	-13%	-8	-18%	16µM*	-27%	1%	u	u	-6%	30%
COc1ccc(/C=N\NC(=O)c2ccccc2Cl)cc1COc1c(F)c(F)c(F)c(F)c1F	-6%	i	14%	u	0%	3%	x	x	x	x

High-throughput results (PubChem)
